From the supplement of paper PMC10849652
Targets with a hit are over-represented here; the source holds about 7,900 in all. About 0.6% of all pairs of compound and target were hits.

compound: c1cn2cc(-c3ccc4cn[nH]c4c3)nc(Nc3ccc(N4CCOCC4)cc3)c2n1 [entospletinib]; assay: log2 fold change, soluble protein after heating vs DMSO (PISA); higher = thermal stabilisation; K562 cells, 10 uM, 30 min; active = over 0.2 and 3.5 SD of the protein, either way, in both replicates (recomputed)
In short: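 K562 cells at 2×10^6 cells/mL were given 10 μM compound for 30 min. Aliquots then went through 3 min of heating across 48°C-58°C, were pooled, and were extracted in PBS with 0.5% NP-40 at 4°C, and the supernatant after 21,000xg for 90 min was quantified by TMTpro 16plex LC-MS/MS with channel sums equalised. Thermal stability relative to control samples, from duplicates, is given as log2 fold change.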

UniProt O60763, sequence (O60763 whole entry, looked up): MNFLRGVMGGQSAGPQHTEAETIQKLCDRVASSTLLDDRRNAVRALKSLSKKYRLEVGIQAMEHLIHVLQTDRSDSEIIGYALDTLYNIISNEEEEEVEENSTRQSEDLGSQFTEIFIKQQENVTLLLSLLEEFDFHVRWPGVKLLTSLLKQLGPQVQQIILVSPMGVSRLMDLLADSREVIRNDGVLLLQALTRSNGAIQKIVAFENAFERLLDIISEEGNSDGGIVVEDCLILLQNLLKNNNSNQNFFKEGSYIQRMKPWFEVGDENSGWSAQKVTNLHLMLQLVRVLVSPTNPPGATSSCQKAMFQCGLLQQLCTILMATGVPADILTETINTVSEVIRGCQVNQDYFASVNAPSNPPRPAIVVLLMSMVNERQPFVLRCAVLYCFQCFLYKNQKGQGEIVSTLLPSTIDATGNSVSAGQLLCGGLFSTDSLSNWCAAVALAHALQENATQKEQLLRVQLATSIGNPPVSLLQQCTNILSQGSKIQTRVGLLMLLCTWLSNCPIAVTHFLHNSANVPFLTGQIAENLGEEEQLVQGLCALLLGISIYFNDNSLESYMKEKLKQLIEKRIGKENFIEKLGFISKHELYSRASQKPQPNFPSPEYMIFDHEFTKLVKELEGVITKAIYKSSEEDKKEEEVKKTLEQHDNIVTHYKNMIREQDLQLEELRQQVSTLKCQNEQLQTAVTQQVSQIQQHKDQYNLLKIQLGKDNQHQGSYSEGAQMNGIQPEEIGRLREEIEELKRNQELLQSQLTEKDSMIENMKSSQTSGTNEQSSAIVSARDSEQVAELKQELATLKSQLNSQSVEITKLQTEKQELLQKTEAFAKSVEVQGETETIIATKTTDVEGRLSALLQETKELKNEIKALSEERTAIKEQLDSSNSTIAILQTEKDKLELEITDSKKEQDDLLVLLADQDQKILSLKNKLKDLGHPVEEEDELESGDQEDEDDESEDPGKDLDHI
UniProt Q16881, sequence (Q16881 whole entry, looked up): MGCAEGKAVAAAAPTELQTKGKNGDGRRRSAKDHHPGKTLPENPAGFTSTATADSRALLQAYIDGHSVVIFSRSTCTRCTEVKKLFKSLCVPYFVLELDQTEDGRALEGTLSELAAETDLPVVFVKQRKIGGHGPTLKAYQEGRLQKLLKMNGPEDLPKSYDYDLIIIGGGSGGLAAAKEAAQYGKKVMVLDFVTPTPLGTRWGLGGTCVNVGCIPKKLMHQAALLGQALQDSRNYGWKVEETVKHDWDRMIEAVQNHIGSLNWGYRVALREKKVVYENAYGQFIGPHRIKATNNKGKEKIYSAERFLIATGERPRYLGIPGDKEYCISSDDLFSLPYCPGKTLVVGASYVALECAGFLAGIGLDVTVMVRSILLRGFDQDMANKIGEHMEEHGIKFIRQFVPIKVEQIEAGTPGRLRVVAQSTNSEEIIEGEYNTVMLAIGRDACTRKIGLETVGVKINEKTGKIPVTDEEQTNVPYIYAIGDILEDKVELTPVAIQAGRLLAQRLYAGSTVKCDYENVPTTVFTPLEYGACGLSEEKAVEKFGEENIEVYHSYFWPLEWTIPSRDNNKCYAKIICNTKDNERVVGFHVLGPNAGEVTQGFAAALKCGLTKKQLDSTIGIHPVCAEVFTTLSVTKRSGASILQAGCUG
UniProt O00124, sequence (O00124 whole entry, looked up): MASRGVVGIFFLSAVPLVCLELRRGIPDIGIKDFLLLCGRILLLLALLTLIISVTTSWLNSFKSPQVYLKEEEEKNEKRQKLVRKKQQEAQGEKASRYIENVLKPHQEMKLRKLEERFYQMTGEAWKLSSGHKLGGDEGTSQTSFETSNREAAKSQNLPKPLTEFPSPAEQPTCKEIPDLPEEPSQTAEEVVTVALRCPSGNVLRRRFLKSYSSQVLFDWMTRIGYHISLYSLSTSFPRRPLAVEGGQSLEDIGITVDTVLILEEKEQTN
UniProt P07951, sequence (P07951 whole entry, looked up): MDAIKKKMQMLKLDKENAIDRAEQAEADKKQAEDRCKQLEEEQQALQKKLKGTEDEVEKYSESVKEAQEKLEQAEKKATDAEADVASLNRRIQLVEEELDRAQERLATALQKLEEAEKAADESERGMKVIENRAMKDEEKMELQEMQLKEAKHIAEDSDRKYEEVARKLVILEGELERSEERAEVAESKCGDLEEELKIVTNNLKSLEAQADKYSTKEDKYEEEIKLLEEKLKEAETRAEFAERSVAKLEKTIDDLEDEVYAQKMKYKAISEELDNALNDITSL
UniProt Q9UBK9, sequence (Q9UBK9 whole entry, looked up): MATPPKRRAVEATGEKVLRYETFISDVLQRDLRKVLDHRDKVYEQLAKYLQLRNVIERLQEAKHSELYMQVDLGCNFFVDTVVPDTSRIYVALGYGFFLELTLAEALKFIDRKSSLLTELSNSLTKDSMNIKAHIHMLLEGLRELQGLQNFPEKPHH
UniProt Q9Y2I8, sequence (Q9Y2I8 whole entry, looked up): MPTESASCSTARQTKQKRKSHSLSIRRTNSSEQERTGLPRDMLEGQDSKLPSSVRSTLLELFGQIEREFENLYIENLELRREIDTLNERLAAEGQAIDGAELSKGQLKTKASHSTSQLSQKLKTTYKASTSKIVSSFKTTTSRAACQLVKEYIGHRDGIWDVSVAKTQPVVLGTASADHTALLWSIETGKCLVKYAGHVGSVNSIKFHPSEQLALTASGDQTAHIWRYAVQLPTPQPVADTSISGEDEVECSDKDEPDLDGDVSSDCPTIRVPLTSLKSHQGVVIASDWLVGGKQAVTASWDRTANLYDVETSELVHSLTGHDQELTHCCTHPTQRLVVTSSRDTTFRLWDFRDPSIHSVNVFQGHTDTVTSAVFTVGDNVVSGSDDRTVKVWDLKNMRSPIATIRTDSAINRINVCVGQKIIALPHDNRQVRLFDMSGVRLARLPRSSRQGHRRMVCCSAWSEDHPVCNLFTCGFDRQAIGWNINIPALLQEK
UniProt Q9UDW1, sequence (Q9UDW1 whole entry, looked up): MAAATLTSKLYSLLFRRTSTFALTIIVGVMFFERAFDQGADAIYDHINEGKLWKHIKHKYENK
UniProt Q9Y385, sequence (Q9Y385 whole entry, looked up): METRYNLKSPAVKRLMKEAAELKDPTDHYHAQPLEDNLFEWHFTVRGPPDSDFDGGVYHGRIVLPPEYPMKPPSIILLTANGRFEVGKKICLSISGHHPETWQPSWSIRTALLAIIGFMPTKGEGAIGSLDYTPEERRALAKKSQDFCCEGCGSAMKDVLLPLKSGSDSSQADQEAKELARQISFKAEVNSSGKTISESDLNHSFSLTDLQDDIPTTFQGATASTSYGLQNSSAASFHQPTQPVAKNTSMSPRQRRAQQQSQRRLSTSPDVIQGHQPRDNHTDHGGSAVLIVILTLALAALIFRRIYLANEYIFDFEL
UniProt P98170, sequence (P98170 whole entry, looked up): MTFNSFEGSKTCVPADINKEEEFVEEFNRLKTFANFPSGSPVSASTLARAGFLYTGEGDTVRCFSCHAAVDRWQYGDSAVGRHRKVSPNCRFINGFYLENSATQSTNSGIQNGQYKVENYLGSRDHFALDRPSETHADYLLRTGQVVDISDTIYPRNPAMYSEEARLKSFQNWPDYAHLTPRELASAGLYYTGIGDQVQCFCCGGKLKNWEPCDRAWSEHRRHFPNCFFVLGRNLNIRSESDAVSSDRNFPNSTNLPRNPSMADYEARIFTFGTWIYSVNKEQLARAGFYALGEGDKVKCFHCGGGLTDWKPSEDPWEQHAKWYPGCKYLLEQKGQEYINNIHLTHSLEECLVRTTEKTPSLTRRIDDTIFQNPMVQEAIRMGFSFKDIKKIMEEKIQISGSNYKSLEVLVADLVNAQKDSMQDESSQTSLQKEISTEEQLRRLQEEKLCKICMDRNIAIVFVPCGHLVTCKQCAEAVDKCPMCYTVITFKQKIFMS
UniProt Q9Y5K5, sequence (Q9Y5K5 whole entry, looked up): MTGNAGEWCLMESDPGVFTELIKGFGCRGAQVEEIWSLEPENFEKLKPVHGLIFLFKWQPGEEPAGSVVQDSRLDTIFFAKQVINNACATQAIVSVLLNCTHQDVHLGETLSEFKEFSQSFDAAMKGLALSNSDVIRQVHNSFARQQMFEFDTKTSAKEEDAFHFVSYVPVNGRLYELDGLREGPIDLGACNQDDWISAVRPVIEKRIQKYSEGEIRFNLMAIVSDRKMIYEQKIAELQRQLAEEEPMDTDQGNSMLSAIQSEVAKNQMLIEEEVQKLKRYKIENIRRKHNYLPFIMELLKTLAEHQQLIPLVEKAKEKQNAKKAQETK
UniProt Q9P0T7, sequence (Q9P0T7 whole entry, looked up): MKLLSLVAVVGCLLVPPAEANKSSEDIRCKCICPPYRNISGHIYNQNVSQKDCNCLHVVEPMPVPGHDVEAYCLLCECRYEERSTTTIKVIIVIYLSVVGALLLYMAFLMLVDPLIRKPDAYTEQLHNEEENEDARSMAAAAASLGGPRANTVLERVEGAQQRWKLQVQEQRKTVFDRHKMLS
UniProt Q15906, sequence (Q15906 whole entry, looked up): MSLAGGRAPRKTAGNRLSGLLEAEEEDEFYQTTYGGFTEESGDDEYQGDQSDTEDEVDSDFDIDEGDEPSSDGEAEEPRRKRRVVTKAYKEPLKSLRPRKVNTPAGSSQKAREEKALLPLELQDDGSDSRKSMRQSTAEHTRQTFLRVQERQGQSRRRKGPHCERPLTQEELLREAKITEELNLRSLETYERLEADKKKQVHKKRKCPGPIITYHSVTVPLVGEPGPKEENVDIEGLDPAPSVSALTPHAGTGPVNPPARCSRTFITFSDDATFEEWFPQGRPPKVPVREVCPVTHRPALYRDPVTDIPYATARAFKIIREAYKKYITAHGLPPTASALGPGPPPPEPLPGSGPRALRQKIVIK
UniProt Q96ET8, sequence (Q96ET8 whole entry, looked up): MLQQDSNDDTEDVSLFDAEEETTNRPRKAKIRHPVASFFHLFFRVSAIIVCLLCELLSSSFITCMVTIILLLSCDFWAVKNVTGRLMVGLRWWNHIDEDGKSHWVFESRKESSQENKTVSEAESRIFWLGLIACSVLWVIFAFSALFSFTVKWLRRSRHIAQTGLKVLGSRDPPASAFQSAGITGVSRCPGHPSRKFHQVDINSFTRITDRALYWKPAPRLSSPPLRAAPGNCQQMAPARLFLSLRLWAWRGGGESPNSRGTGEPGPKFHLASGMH

log2 fold change, active:
TVP23C (UniProt Q96ET8) 0.419

log2 fold change, inactive:
TXNRD1 (UniProt Q16881) 0.054
WDR46, A0A0G2JJL1 0.023
USO1 isoform 2 (UniProt O60763) -0.017
UQCR10 (UniProt Q9UDW1) -0.002
WDR37 isoform 2 (UniProt Q9Y2I8) -0.004
UCHL5 isoform 3 (UniProt Q9Y5K5) -0.025
UBXN8 (UniProt O00124) -0.231
UXT isoform 2 (UniProt Q9UBK9) -0.012
TMEM189-UBE2V1 (UniProt I3L0A0) -0.017
UBA1 (UniProt P22314) -0.025
TNPO2 (UniProt O14787) -0.063
WDR62 isoform 4 (UniProt O43379) -0.043
TMEM263 (UniProt Q8WUH6) -0.032
UBE2J1 (UniProt Q9Y385) 0
UHRF1BP1 (UniProt Q6BDS2) 0.015
TPM2 (UniProt P07951) -0.069
XIAP (UniProt P98170) -0.066
WNK1 isoform 7 (UniProt Q9H4A3) -0.005
WDR11 (UniProt Q9BZH6) -0.403
VPS72 isoform 2 (UniProt Q15906) 0.112
TMEM9 (UniProt Q9P0T7) -0.05
